Assay results as given in PubChem BioAssay (NCI).
Where “and” joins values, the source holds several entries; their conditions need not be identical. Identical values can stand only once. The panel holds about 83,000 compounds, 20% with a hit somewhere; the sample as a whole holds those more often.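 Testing used 96-well plates and a 48-hour single-concentration exposure. Example: -40 means 40% of the starting cells died.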 Calls of active or inactive are those of the source. How the source made its calls: active means growth percent below 10; inactive means the rest.

System: MDA-MB-468 breast
Experiment: NCI-60 one-dose screen, 48 h (100 = growth as untreated, 0 = no growth, -100 = all killed)
Settings: 10 µM unless noted

Row | Compound | growth
1 | CCOC(=O)c1c(Cl)c2c(n1Cc1cccc(OC)c1)-c1oncc1CC2 | 11.1% (inactive)
2 | CCCc1cc2c(cc1CN(Cc1cc3c(cc1CCC)OCO3)C(=N)OCC)OCO2 | 60.8% (inactive)
3 | CS(=O)(=O)Nc1cc(-c2ccc3ncc(C#N)c(NCc4ccccc4O)c3c2)cnc1Cl | -23.1% (active)
4 | N#C/C(=C\NC(=S)N=Nc1c(O)[nH]c2ccccc12)c1nc2ccccc2s1 | 79.8% (inactive)
5 | COc1ccc(C2CC(c3cccs3)=NN2c2ccc(S(N)(=O)=O)cc2)cc1 (stereo not drawn) | 8.49% (active)
6 | O=C(Cn1c[n+](CC(=O)c2ccc(-c3ccccc3)cc2)c2ccccc21)Nc1cccc2cccnc12 | -6.11% (active)
7 | O=C(c1ccccc1)c1ccc(-c2ccc(O)cc2)cc1 | -16.5% (active)
8 | O=C(O)c1ccccc1C(=O)c1ccc(I)cc1 | 108% (inactive)
9 | O=S1(=O)CC(Br)C(Br)C1 (stereo not drawn) | 37% (inactive) and 75.6% (inactive)
10 | Fc1ccc(Cc2ccc(F)cc2)cc1 | 104% (inactive)
11 | COc1cc(-c2csc(NC(=O)Nc3cc(C(F)(F)F)cc(C(F)(F)F)c3)n2)cc(OC)c1OC | 4.77% (active)
12 | O=C(Nc1ccc(-c2nc3ccc(NC(=O)c4ccc(Cl)cc4)cc3[nH]2)cc1)c1ccc(Cl)cc1 | -10.8% (active)
13 | Cn1cnc([N+](=O)[O-])c1S(=O)(=O)Oc1ccc(Cl)cc1 | 29.8% (inactive)
